This is a sample that favours compounds with a hit; in the whole collection about 2.8% have one here.
SENP8 block-1 – SENP8 protease inhibitors, primary screen, biochemical, luminescence; Sentrin-specific protease 8 (Homo sapiens), Q96LD8; purified SENP8, Z-RLRGG-aminoluciferin cleavage; inhibition, % at 10 µM; 1.2% of 330,000 active; in the data active means inhibition above about 50%
HSP90 inh – HSP90 inhibitors, primary screen, cell lysate, luminescence; Heat shock protein HSP 90 (rabbit reticulocyte lysate; luciferase refolding); 0.91% of 290,000 active; Rabbit reticulocyte lysate, luciferase refolding luminescence, 3 h; inhibition, % at 5.6 µM;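 active means inhibition above the screen-wide mean plus 3 SD, computed separately per campaign, cut at about 16% in these data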;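 further: 0% = DMSO wells and 100% = 60 µM geldanamycin wells; inhibitors lower the luminescence because luciferase stays unfolded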
SENP6 block – SENP6 protease inhibitors, primary screen, biochemical, luminescence, uHTS; AID 2599, 2010; inhibition, % at 10 µM; 1.8% of 330,000 active; Recombinant SENP6 catalytic domain, aminoluciferin luminescence; Sentrin-specific protease 6 (Homo sapiens), Q9GZR1;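 active means inhibition above about 50% at the single tested dose, limit read from the data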;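 further: plate controls were DMSO wells with enzyme for no effect and DMSO wells lacking enzyme for full effect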
Target sequence (Q9GZR1 628-1112 limits assumed): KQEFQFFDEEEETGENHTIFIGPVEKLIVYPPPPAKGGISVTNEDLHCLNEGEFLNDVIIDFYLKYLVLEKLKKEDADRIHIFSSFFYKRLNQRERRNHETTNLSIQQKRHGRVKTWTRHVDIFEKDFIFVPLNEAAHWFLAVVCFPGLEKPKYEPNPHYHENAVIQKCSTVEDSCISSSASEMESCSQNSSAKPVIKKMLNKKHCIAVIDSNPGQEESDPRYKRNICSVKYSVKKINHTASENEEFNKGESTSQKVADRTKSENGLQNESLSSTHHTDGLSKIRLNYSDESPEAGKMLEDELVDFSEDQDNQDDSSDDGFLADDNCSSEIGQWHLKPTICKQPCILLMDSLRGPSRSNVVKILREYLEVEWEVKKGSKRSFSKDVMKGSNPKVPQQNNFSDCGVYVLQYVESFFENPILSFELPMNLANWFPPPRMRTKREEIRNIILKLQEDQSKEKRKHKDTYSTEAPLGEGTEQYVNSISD
SENP8 block-2 – human SENP8 protease inhibitors, primary screen, biochemical, fluorescence, Nedd8 protein substrate, uHTS. Sentrin-specific protease 8 (Homo sapiens), Q96LD8. inhibition, % at 20 µM. 0.64% of 360,000 active. recombinant SENP8; in the data active means inhibition mostly above about 40%, no sharp cut-off; inactive means mostly below about 27%
SENP7 block – SENP7 protease inhibitors, primary screen, biochemical, luminescence, uHTS; AID 434973, 2010; Sentrin-specific protease 7 (Homo sapiens), Q9BQF6; recombinant SENP7, Z-RLRGG-aminoluciferin luminescence, 40 min; inhibition, % at 5 µM; 1.5% of 330,000 active;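 active means inhibition above about 50% at the single test dose, limit read from the data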;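 further: plate controls were DMSO with enzyme for no effect and no enzyme buffer wells for full effect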
SENP8 confirm – SENP8 protease inhibitors, retest, confirmation, biochemical, luminescence, single concentration; inhibition, % at 12.5 µM; Recombinant SENP8, Z-RLRGG-aminoluciferin luminescence, 60 min; shares compounds with SENP7 block; 40% of 6,200 active;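 active means mean inhibition across replicates above about 50%, limit read from the data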
SENP6 confirm – SENP6 protease inhibitors, confirmation, biochemical, luminescence, single concentration; recombinant SENP6, Z-RLRGG-aminoluciferin luminescence; AID 488915, 2010; inhibition, % at 12.5 µM; 58% of 6,200 active; shares compounds with SENP7 block
SENP7 conf – SENP7 protease inhibitors, retest, confirmation, biochemical, luminescence, single concentration; shares compounds with SENP7 block; recombinant SENP7, Z-RLRGG-aminoluciferin luminescence, 40 min; inhibition, % at 12.5 µM; 69% of 6,200 active; AID 488917, 2010
Casp3 SENP sel – caspase-3 protease inhibitors, confirmation, selectivity assay for SENP inhibitor project, biochemical, single concentration; shares compounds with SENP7 block; purified caspase-3, Z-DEVD-aminoluciferin luminescence, 60 min; inhibition, % at 12.5 µM; 60% of 6,200 active;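 active means mean inhibition above about 50%, limit read from the data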;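 further: plate controls were enzyme with DMSO for no effect and wells without caspase-3 for full effect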
Luc interf – interferes with luciferase luminescence in SENP counter-screen; Pre-incubated SENP8/Z-RLRGG-aminoluciferin, luciferase luminescence interference; shares compounds with SENP7 block; 39% of 6,200 active; AID 488919; inhibition, % at 12.5 µM;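 active means mean inhibition above about 50% when retested at one dose, limit read from the data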;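 further: plate controls were DMSO wells with completed reaction for no effect and substrate without enzyme for full effect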
An asterisk follows results filed as active; . = no result given.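 How the source made its calls, unless noted: active means mean inhibition above about 50% in the one-dose retest (limit read from the data); inactive means the rest.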

SMILES	SENP8 block-1	HSP90 inh	SENP6 block	SENP8 block-2	SENP7 block	SENP8 confirm	SENP6 confirm	SENP7 conf	Casp3 SENP sel	Luc interf
Cn1c(=O)c2c(nc(NN=C3CCCCC3)n2C)n(C)c1=O	12	3	6	11	-2	.	.	.	.	.
COC(=O)c1ccc(COC(=O)c2cccnc2Cl)cc1	37	1	51*	6	46	50*	46	79*	66*	56*
Nc1cccc2cnccc12	89*	11	91*	-22	-13	-26	19	6	-5	-6
O=C(O)c1ccccc1CSc1nc2ccccc2o1	57*	4	85*	15	62*	77*	75*	91*	90*	81*
CC(=O)c1sc(-c2ccccc2)nc1C	-4	-1	-10	15	2	.	.	.	.	.
COc1cccc2cc(-c3cn4ccc(C)cc4n3)c(=O)oc12	23	8	46	-69	50*	0	4	13	12	4
CCCC(=O)c1ccc(N2CCN(C(=O)c3ccccc3Br)CC2)c(F)c1	-1	1	-12	-4	-4	.	.	.	.	.
CC1(C)CC(=O)C(C(C2=C(O)CC(C)(C)CC2=O)c2ccco2)C(=O)C1 (stereo not given)	-7	-3	2	16	7	.	.	.	.	.
C=CCOc1cccc(/C=C\c2nc(O)c([N+](=O)[O-])c(=O)[nH]2)c1	-2	6	11	12	-3	.	.	.	.	.
c1ccc(-c2nc3ccccc3[nH]2)cc1	71*	-4	76*	-12	76*	73*	66*	90*	84*	69*
COc1ccc(-c2cc(C(=O)OC3CCOC3=O)c3ccccc3n2)cc1OC (stereo not given)	8	-2	4	-286	3	.	.	.	.	.
COc1ccc(OC)c(/C=C/c2ccc3cccc(O)c3n2)c1	-16	7	-8	-307	-15	.	.	.	.	.
COc1ccc(/C=C/c2nc3ccccc3n2C)cc1	96*	40*	101*	-433	101*	100*	101*	103*	99*	97*
O=C(Nc1ccc2c(c1)CCC2)c1ccc(F)cc1	1	16	87*	14	87*	85*	84*	96*	82*	80*
CCSc1ccc(-c2ccc(C)cc2)nn1	.	3	.	20	.	.	.	.	.	.
Cc1ccc(NC(=O)CSCC(=O)N2CCN(c3cccc(C(F)(F)F)c3)CC2)cc1	-13	.	-10	0	8	.	.	.	.	.
CC1=NN(C(N)=S)C(=O)C1N=Nc1cccc([N+](=O)[O-])c1 (stereo not given)	80*	13	83*	32	76*	4	5	-2	16	7
O=C(OCc1cccc([N+](=O)[O-])c1)c1cccnc1	-1	4	3	6	12	.	.	.	.	.
O=C(CSc1ccccn1)N/N=C/c1ccccc1[N+](=O)[O-]	-13	1	-15	6	0	.	.	.	.	.
COc1cccc2sc(Nc3nnc(-c4ccc(F)cc4)o3)nc12	44	-1	75*	-411	43	31	42	86*	66*	6
N#Cc1c(/N=C/c2ccc(Br)s2)sc2c1CCC2	.	5	.	17	.	.	.	.	.	.
CCC(=O)Nc1nc(-c2ccccc2)ns1	-8	2	-9	10	-12	.	.	.	.	.
CCO/C=C1/C(=O)N(c2ccc(OC)cc2)C(=O)c2ccccc21	6	3	63*	-351	26	26	70*	36	25	-2
Cc1c(/C=C/C(=O)c2ccccc2O)cnn1C	35	-1	63*	19	67*	16	55*	81*	49	13
Cc1ccnc(NC(=O)c2oc3ccccc3c2C)c1	72*	.	81*	9	85*	52*	85*	81*	58*	44
SMILES	SENP8 block-1	HSP90 inh	SENP6 block	SENP8 block-2	SENP7 block	SENP8 confirm	SENP6 confirm	SENP7 conf	Casp3 SENP sel	Luc interf
O=C(Nc1nnc(C(F)(F)F)s1)c1cccnc1	20	-2	55*	-4	48	54*	54*	88*	85*	66*
Cc1cc2nc(CN(C)C(=O)C3CCC(=O)N(C4CCCC4)C3)[nH]c2cc1C (stereo not given)	.	.	.	2	.	.	.	.	.	.
COc1ccc(Cn2c(-c3ccco3)nc3oc4cc(OC)ccc4c(=O)c3c2=O)cc1	17	4	50*	-6	41	-20	-15	-6	0	-6
Cc1ccc(NC(=O)c2cccc3cccnc23)cc1	30	-3	54*	16	28	50*	45	72*	32	30
O=C(O)CCc1ccc(-c2cccs2)n1NC(=O)c1ccccc1Br	-2	2	5	-50	7	.	.	.	.	.
COc1cc2c(c(OC)c1OC)-c1c(cc3c(c1O)OCO3)C[C@@H](C)[C@@H](C)C2	-1	.	-1	11	-4	.	.	.	.	.
CSCCC(NC(=O)c1ccco1)C(=O)OCC(=O)N(Cc1ccccc1)C(C)(C)C (stereo not given)	12	.	-7	-8	0	.	.	.	.	.
O=S(=O)(Nc1ccc2cn[nH]c2c1)c1cc(Br)ccc1Br	-2	.	2	1	2	.	.	.	.	.
Fc1ccc2nc3[nH]c4ccccc4c3nc2c1	47	0	74*	-211	74*	8	53*	53*	61*	25
COc1ccc(/C(N)=N/OC(=O)Cc2cccs2)cc1	9	-2	51*	5	1	30	28	67*	26	33
